High-throughput results deposited in PubChem by Broad Institute.
A selection: hits, their analogues and other compounds. The true share with any hit is near 4%.
esBAF inh: SWI/SNF esBAF complex inhibition; 350,000 tested, 2% active; reporter increase, % at 12.5 µM; mouse ES cells, Bmi1-luciferase knock-in reporter, 24 h; 100% = twice the neutral-well signal; in the data active = activation above about 40%; inconclusive = no clear call, values can overlap the other calls;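 note: a rise in the Bmi1 reporter signal indicates esBAF inhibition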
MITF act: MITF TRPM1 promoter activation in melanoma cells. SK-MEL-5 TRPM1-promoter luciferase, 24 h; % of positive control, neutral wells = 0. activation, % at 12.5 µM. 300,000 tested, 0.75% active;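 active = mean activation of at least 80% with every replicate also reaching 80%; inconclusive = mean reaches 80% but some replicate falls short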
EBV LMP1 NFkB: Epstein-Barr LMP1 NF-kappaB reporter inhibition; LMP1-induced NF-kappaB luciferase reporter cells, luminescence; inhibition, % at 12.5 µM; 350,000 tested, 0.69% active; in the data active = inhibition above about 41%; inconclusive = no clear call, values can overlap the other calls
Wnt act: activates Wnt/beta-catenin signaling in a reporter cell assay; 300,000 tested, 1.2% active; AID 743398; activator, plate reader; activation, % at 9.35 µM; in the data active = activation above about 30%, passing the limit was not always enough; inconclusive = no clear call, values can overlap the other calls
Statin myotox sup: suppression of simvastatin myotoxicity | rescue of ATP level, % at 7.49 µM | AID 602340 | 330,000 tested, 0.78% active | C2C12 myotubes + simvastatin, ATP luminescence, 48 h; scaled: DMSO 0, geranylgeraniol control 100;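 active = mean ATP rescue above about 67%, or every replicate alone reaching that limit, limit read from the data, passing the limit was not always enough; inconclusive = no clear call, values can overlap the other calls; inactive = mean under the limit and some replicate under it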;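 note: myotubes were challenged with 10 µM simvastatin during compound exposure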
TRPM1 prom inh: inhibitors of MITF-driven TRPM1 promoter in melanoma cells. inhibition, % at 12.5 µM. 330,000 tested, 0.83% active. AID 488899. SK-MEL-5 TRPM1 promoter luciferase, 24 h;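 active = mean inhibition across replicates of 60% or more, whatever share of single replicates reaches that level; inconclusive = some that reach 60%, reason not given; inactive = mean inhibition across replicates below 60%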
Large screens that a line does not name were inactive.

CC(C)Sc1oc(-c2ccco2)nc1S(=O)(=O)c1ccccc1	none
C(=C\c1ccccc1)/C=N/N1CCN(c2ccccn2)CC1	MITF act 85, EBV LMP1 NFkB 85 (no result: esBAF inh, Wnt act, Statin myotox sup)
Cc1ccc(C(=O)NCCc2ccc(F)cc2)s1	MITF act 89, Wnt act 42
Cn1c(CCNC(=O)c2ccco2)nc2cc(NC(=O)c3ccccc3)ccc21	esBAF inh 45.5, MITF act 89.0, Wnt act 31.6
COC(=O)C1CCN(C(=O)COC(=O)c2n[nH]c3ccccc23)CC1	none (no result: MITF act, Wnt act, Statin myotox sup)
COc1ccc2oc(C(=O)Nc3ccccn3)c(C)c2c1	Wnt act 43
CCCn1nc([N+](=O)[O-])c(C(C#N)c2nc3ccccc3s2)c(Cl)c1=O (configuration not stated)	none (no result: Wnt act)
CC(=O)c1ccc(NC(=O)Nc2ccc(Cl)cc2)cc1	esBAF inh 66, MITF act 125
CCN=C1NN=C(c2cc(C)n(Cc3ccco3)c2C)CS1	EBV LMP1 NFkB 70, TRPM1 prom inh 80 (no result: esBAF inh, Wnt act, Statin myotox sup)
CC1CCc2c(sc3ncn(CCO)c(=O)c23)C1 (configuration not stated)	esBAF inh 53
COc1ccc(OC)c2c1C(=O)c1ccccc1C2=O	none (no result: esBAF inh, MITF act, EBV LMP1 NFkB, Statin myotox sup, TRPM1 prom inh)
COC(=O)C1=C(C)N(Cc2ccc(C(F)(F)F)cc2)C(=NCc2ccc(C(F)(F)F)cc2)NC1c1cccc(F)c1 (configuration not stated)	none (no result: esBAF inh, MITF act, EBV LMP1 NFkB, Statin myotox sup, TRPM1 prom inh)
Cn1c(CCNC(=O)c2ccccc2)nc2cc(NC(=O)c3ccco3)ccc21	none (no result: MITF act)
COc1ccc2c(COC(=O)CCS(=O)(=O)c3ccccc3)cc(=O)oc2c1	none (no result: esBAF inh, Wnt act, Statin myotox sup)
Nc1nonc1-c1nc2ccccc2n1CC(=O)O	none
COc1ccccc1N1CCN(C(=O)C2CCN(C(=O)c3cccc(Cl)c3)CC2)CC1	none
COc1ccc2ccccc2c1/C=N/Nc1cccc(C(=O)O)c1	esBAF inh 66, MITF act 93
O=C(COC(=O)c1n[nH]c2ccccc12)Nc1ccccc1F	esBAF inh 122.8
COc1ccc2oc(C(=O)Nc3nc(C)cs3)c(C)c2c1	Wnt act 51
Cc1ccc(/C=N/Nc2ccccn2)s1	esBAF inh 57, MITF act 104
Cc1ccc(/C=N/c2sc3c(c2C#N)CCC3)s1	MITF act 92, Statin myotox sup 120
O=C(Nc1nc(-c2nc3ccccc3s2)cs1)c1ccco1	esBAF inh 52 (no result: MITF act, TRPM1 prom inh)
Cc1cc(/C=C2\SC(=S)N(C)C2=O)c(C)n1-c1ccc(O)cc1	EBV LMP1 NFkB 48, TRPM1 prom inh 76 (no result: esBAF inh, Statin myotox sup)
Cc1noc(C)c1NC(=O)N[C@@H]1CC[C@H](CCNC(=O)C2CCOCC2)O[C@H]1CO	none (no result: MITF act, EBV LMP1 NFkB, Wnt act, TRPM1 prom inh)
Clc1ccc(-c2cc(CSc3ccccc3)on2)cc1	MITF act 127
COc1ccc(/C=c2\s/c(=C(/C#N)C(=O)NCc3ccco3)n(-c3ccccc3)c2=O)cc1	none
CCCCCc1ccc(OCCCC[n+]2ccc(C)cc2)c(CCCCC)c1	TRPM1 prom inh 101 (no result: esBAF inh, Statin myotox sup)
Cc1ccc(-n2nc(C)c3c(C)c(CCC(=O)Nc4ccc(CN5CCCC5)cc4)c(C)nc32)cc1	TRPM1 prom inh 65.1
O=C(NC1=NCCS1)c1cccc(F)c1	none (no result: esBAF inh, MITF act, EBV LMP1 NFkB, Statin myotox sup, TRPM1 prom inh)
CC1CCc2nc3sc4c(c3c(N)c2C1)CCCC4 (configuration not stated)	Wnt act 45 (no result: esBAF inh, Statin myotox sup)
COc1ccc(CNc2nc3ccccc3n2C)c(O)c1	MITF act 93, Wnt act inconclusive
On1c(-c2ccccc2)nc2ccccc21	none (no result: esBAF inh, Statin myotox sup)
Cc1ccc(/C=C/C(=O)N2CCN(Cc3ccccc3)CC2)o1	none (no result: esBAF inh, Wnt act, Statin myotox sup)
CC(=O)c1ccc(OCc2cc(C(=O)N3CCOCC3)no2)cc1	esBAF inh 61.2
Clc1ccc2nc(CSc3nc4ccccc4o3)cn2c1	Wnt act 58 (no result: MITF act)
c1ccc(-n2nnc(-c3nccs3)n2)cc1	MITF act inconclusive, Wnt act 40.0
Cc1cccc(/C(N)=N/OC(=O)COc2ccccc2Cl)c1	none (no result: esBAF inh, Wnt act, Statin myotox sup)
C[C@H](CO)N1C[C@H](C)[C@@H](CN(C)Cc2ccccc2)Oc2c(NS(C)(=O)=O)cccc2C1=O	none (no result: MITF act, EBV LMP1 NFkB, Wnt act, TRPM1 prom inh)
Cc1cc(C)cc(C(O)c2ncc(-c3ccc4ccccc4c3)[nH]2)c1 (configuration not stated)	none (no result: MITF act, EBV LMP1 NFkB, TRPM1 prom inh)
